Where a name gives a salt, the structure may show the parent alone. ± gives the standard deviation of the averaged measurements.
Assays:
[1] = test system: Saccharomyces cerevisiae BY4741 SeMeCo community; assay: z-score of prototroph abundance vs DMSO median; higher = larger share of this subpopulation than in DMSO controls; details: 10 µM; 24 h; SM minimal medium; subpopulation (auxotrophy): Prototroph
Method in brief: (§1)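 Scoring was based on each subpopulation's abundance, expressed as a z-score against the vehicle-well median. A Saccharomyces cerevisiae BY4741 community with four plasmids, each restoring one auxotrophy and encoding a distinct fluorescent protein, was pre-grown overnight to OD600 1.0, diluted to 0.3, and added at 70 µl to 384-well plates acoustically predosed with library drugs (10 µM final). It then grew 24 h in minimal SM medium before paraformaldehyde fixation and automated confocal microscopy, with single-auxotroph fluorescent strains setting thresholds and autofluorescence correction.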

[2] = test system: Saccharomyces cerevisiae BY4741 SeMeCo community; assay: z-score of subpopulation abundance vs DMSO median, subpopulation auxotrophic for U; higher = larger share of this subpopulation than in DMSO controls; details: 10 µM; 24 h; SM minimal medium; subpopulation (auxotrophy): U
Method in brief: as §1

[3] = test system: Saccharomyces cerevisiae BY4741 SeMeCo community; assay: z-score of subpopulation abundance vs DMSO median, subpopulation auxotrophic for H; higher = larger share of this subpopulation than in DMSO controls; details: 10 µM; 24 h; SM minimal medium; subpopulation (auxotrophy): H
Method in brief: as §1

[4] = test system: Saccharomyces cerevisiae BY4741 SeMeCo community; assay: z-score of subpopulation abundance vs DMSO median, subpopulation auxotrophic for LU; higher = larger share of this subpopulation than in DMSO controls; details: 10 µM; 24 h; SM minimal medium; subpopulation (auxotrophy): LU
Method in brief: as §1

[5] = test system: Saccharomyces cerevisiae BY4741 SeMeCo community; assay: z-score of subpopulation abundance vs DMSO median, subpopulation auxotrophic for LM; higher = larger share of this subpopulation than in DMSO controls; details: 10 µM; 24 h; SM minimal medium; subpopulation (auxotrophy): LM
Method in brief: as §1

[6] = test system: Saccharomyces cerevisiae BY4741 SeMeCo community; assay: z-score of subpopulation abundance vs DMSO median, subpopulation auxotrophic for HM; higher = larger share of this subpopulation than in DMSO controls; details: 10 µM; 24 h; SM minimal medium; subpopulation (auxotrophy): HM
Method in brief: as §1

[7] = test system: Saccharomyces cerevisiae BY4741 SeMeCo community; assay: z-score of subpopulation abundance vs DMSO median, subpopulation auxotrophic for HU; higher = larger share of this subpopulation than in DMSO controls; details: 10 µM; 24 h; SM minimal medium; subpopulation (auxotrophy): HU
Method in brief: as §1

[8] = test system: Saccharomyces cerevisiae BY4741 SeMeCo community; assay: z-score of subpopulation abundance vs DMSO median, subpopulation auxotrophic for UM; higher = larger share of this subpopulation than in DMSO controls; details: 10 µM; 24 h; SM minimal medium; subpopulation (auxotrophy): UM
Method in brief: as §1

[9] = test system: Saccharomyces cerevisiae BY4741 SeMeCo community; assay: z-score of subpopulation abundance vs DMSO median, subpopulation auxotrophic for HL; higher = larger share of this subpopulation than in DMSO controls; details: 10 µM; 24 h; SM minimal medium; subpopulation (auxotrophy): HL
Method in brief: as §1

[10] = test system: Saccharomyces cerevisiae BY4741 SeMeCo community; assay: z-score of subpopulation abundance vs DMSO median, subpopulation auxotrophic for HLM; higher = larger share of this subpopulation than in DMSO controls; details: 10 µM; 24 h; SM minimal medium; subpopulation (auxotrophy): HLM
Method in brief: as §1

[11] = test system: Saccharomyces cerevisiae BY4741 SeMeCo community; assay: z-score of subpopulation abundance vs DMSO median, subpopulation auxotrophic for LUM; higher = larger share of this subpopulation than in DMSO controls; details: 10 µM; 24 h; SM minimal medium; subpopulation (auxotrophy): LUM
Method in brief: as §1

[12] = test system: Saccharomyces cerevisiae BY4741 SeMeCo community; assay: z-score of subpopulation abundance vs DMSO median, subpopulation auxotrophic for HLUM; higher = larger share of this subpopulation than in DMSO controls; details: 10 µM; 24 h; SM minimal medium; subpopulation (auxotrophy): HLUM
Method in brief: as §1

[13] = test system: Saccharomyces cerevisiae BY4741 SeMeCo community; assay: mean cell size (pixel area) (pixels); higher = larger cells; details: 10 µM; 24 h; SM minimal medium
Method in brief: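 A Saccharomyces cerevisiae BY4741 community carrying four plasmids, each with a fluorescent marker and each complementing one auxotrophy, was exposed for 24 h to drug at a final 10 µM in SM medium in acoustically predosed 384-well plates. The overnight preculture (OD600 = 1.0) was diluted to OD600 = 0.3 before 70 µl was added per well. Cells were then fixed with paraformaldehyde, imaged by automated confocal microscopy and analysed in Harmony to derive mean cell pixel area per well, averaged over 3 replicates. Same SeMeCo high-content imaging drug screen: Selleck FDA-approved drugs at 10 µM, 24 h in SM medium, 384-well plates, 3 replicates.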

[14] = test system: Saccharomyces cerevisiae BY4741 SeMeCo community; assay: z-score of subpopulation abundance vs DMSO median, subpopulation auxotrophic for L; higher = larger share of this subpopulation than in DMSO controls; details: 10 µM; 24 h; SM minimal medium; subpopulation (auxotrophy): L
Method in brief: as §1

[15] = test system: Saccharomyces cerevisiae BY4741 SeMeCo community; assay: z-score of subpopulation abundance vs DMSO median, subpopulation auxotrophic for HUM; higher = larger share of this subpopulation than in DMSO controls; details: 10 µM; 24 h; SM minimal medium; subpopulation (auxotrophy): HUM
Method in brief: as §1

Row | SMILES | z-score of prototroph abundance [1] | z-score of subpopulation abundance [2] | z-score of subpopulation abundance [3] | z-score of subpopulation abundance [4] | z-score of subpopulation abundance [5] | z-score of subpopulation abundance [6] | z-score of subpopulation abundance [7] | z-score of subpopulation abundance [8] | z-score of subpopulation abundance [9] | z-score of subpopulation abundance [10] | z-score of subpopulation abundance [11] | z-score of subpopulation abundance [12] | mean cell size [13] | z-score of subpopulation abundance [14] | z-score of subpopulation abundance [15]
1 | Cc1ccc(Sc2ccccc2N2CCNCC2)c(C)c1 | 0.66 | -0.43 | -0.02 | -0.09 | -0.55 | -0.62 | -0.76 | -0.97 | -0.11 | -0.35 | -0.73 | -0.16 | – | – | –
2 | C=C1CC[C@@H]2[C@](C)(CO)[C@H](O)CC[C@@]2(C)[C@H]1C/C=C1\C=COC1=O [Dehydroandrographolide] | – | – | – | – | – | – | – | – | – | – | – | – | 12.37 ± 0.086 | – | –
3 | COc1cc(Cc2cnc(N)nc2N)cc(OC)c1OC [Trimethoprim] | 0.19 | 0.2 | -0.5 | 0.14 | -0.07 | -0.06 | 0 | 0.07 | -0.46 | -0.6 | 0.27 | -0.22 | – | – | –
4 | CC[C@H]1OC(=O)C[C@@H](O)[C@H](C)[C@@H](O[C@@H]2O[C@H](C)[C@@H](O[C@H]3C[C@@](C)(O)[C@@H](O)[C@H](C)O3)[C@H](N(C)C)[C@H]2O)[C@@H](CC=O)C[C@@H](C)C(=O)/C=C/C(C)=C/[C@@H]1CO[C@@H]1O[C@H](C)[C@@H](O)[C@@H](OC)[C@H]1OC [Tylosin tartrate] | – | – | – | – | – | – | – | – | – | – | – | – | 12.45 ± 0.055 | – | –
5 | C[C@H]1c2cccc(O)c2C(=O)C2=C(O)[C@]3(O)C(=O)C(C(N)=O)=C(O)[C@@H](N(C)C)[C@@H]3[C@@H](O)[C@@H]21 [Doxycycline monohydrate] | – | – | – | – | – | – | – | – | – | – | – | – | 12.2 ± 0.19 | – | –
6 | O=c1[nH]cnc2c1ncn2[C@H]1CC[C@@H](CO)O1 [Didanosine] | – | – | – | – | – | – | – | – | – | – | – | – | 12.4 ± 0.19 | – | –
7 | CC1=C(C(=O)O)N2C(=O)[C@@H](NC(=O)[C@H](N)C3=CCC=CC3)[C@H]2SC1 [Cefradine] | 0.86 | 0.07 | -0.04 | -1.14 | – | – | -0.92 | -0.6 | 0.06 | 0.04 | -0.81 | 0.1 | 12.12 ± 0.02 | 0.14 | -0.79
8 | Nc1ccc(S(=O)(=O)Nc2cnc3ccccc3n2)cc1 [Sulfaquinoxaline sodium] | -0.68 | – | -1.04 | 0.22 | 0.34 | 0.61 | 1.05 | 1.56 | -0.29 | -0.05 | 0.81 | -0.23 | – | -1.08 | 0.79
9 | Cc1ccc(C(=O)C(C)CN2CCCCC2)cc1 (stereo not drawn) [Tolperisone HCl] | 1.01 | -0.15 | -0.79 | -0.75 | -0.14 | – | -0.2 | -0.03 | – | -0.48 | -0.71 | – | 12.6 ± 0.14 | -0.42 | -0.56
10 | CO[C@H]1C[C@@H]2CC[C@@H](C)[C@@](O)(O2)C(=O)C(=O)N2CCCC[C@H]2C(=O)O[C@H]([C@H](C)C[C@@H]2CC[C@@H](O)[C@H](OC)C2)CC(=O)[C@H](C)/C=C(\C)[C@@H](O)[C@@H](OC)C(=O)[C@H](C)C[C@H](C)/C=C/C=C/C=C/1C [Rapamycin (Sirolimus)] | – | 3.85 | 14.3 | 3.56 | 5.67 | 21.4 | 29.9 | 13.7 | 13.8 | 16 | 11.9 | – | – | -1.39 | 33

Source: the supplement of paper PMC8975748
